Records with an inconclusive call do not appear. Active and inactive are the calls of the source. Unless noted, calls come from the whole dose curve; as a rule, active = well fitted curve in the direction sought with a large enough effect; inconclusive = small, poorly fitted or top-dose-only effect, or another doubt; inactive = no such curve, though single readings can be large; an effect the other way counts as inactive or inconclusive.
What was measured:
[1] = AP1 Signaling Pathway (AID 357; active = well fitted curve in either direction with a large enough effect, not every such curve was filed as active;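 note: ME-180 reporter cells stimulated with EGF at its EC50 level; % is set by controls: 0 for no effect and ±100 for the full control effect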)
In short: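 In this screen, ME-180 cells in Opti-MEM with 0.5% dialyzed FBS received EC50 EGF and compound titrations for 5 h. AP-1 reporter beta-lactamase was detected via CCF4 ratio, giving AC50 for positive and negative modulators.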

[2] = biological target: Cytochrome P450 1A2 (Homo sapiens) (UniProt P05177); experiment: p450-cyp1a2 (AID 410; calls by dose curve;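 note: -100% = full effect of reference inhibitor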)
In short: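 Human CYP1A2 (20nM) demethylated Luciferin-ME at its Km (100uM) in 100mM KPO4. After 10 min compound preincubation, NADPH regeneration ran the reaction 60 min at room temperature. Luciferin was read by luminescence, normalized to 57 uM furafylline.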

[3] = NFAT Signaling Pathway (AID 444; active = well fitted curve in either direction with a large enough effect, not every such curve was filed as active;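 note: carbachol stimulus at about its EC50 of 1 µM final; % is set by controls: 0 for no effect and ±100 for the full control effect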); settings: Jurkat NFAT-bla M1, carbachol, beta-lactamase ratio, 5 h; at 17.2 µM (top of the series) unless noted
In short: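 Read-out: CCF4 FRET ratio (460 nm/530 nm) after 1 h RT dye loading, used for %activity and AC50 from titration series. Cells: Jurkat NFAT-β-lactamase/M1 line, treated with compound plus 1 uM carbachol for 5 h, 37 °C.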

[4] = Stat Signaling Pathway (AID 446; active = well fitted curve in either direction with a large enough effect, not every such curve was filed as active;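 note: ME-180 cervical cancer cells given 40 pM IL-6 alongside compound; SIE-controlled beta-lactamase reporter measured as 460/530 nm FRET emission ratio; % is set by controls: 0 for no effect and ±100 for the full control effect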)
In short: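 Screening format detects activators and inhibitors alike: ME-180 SIE-bla cells stimulated at 40 pM IL-6 for 5 hrs with compound, then dual-emission beta-lactamase read at 405 nm excitation.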

[5] = biological target: Glucocorticoid receptor (Homo sapiens) (UniProt P04150); experiment: GR-GFP Redistribution (AID 450;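 active = compounds whose dose series gives a full or clear partial fitted curve of increased nuclear translocation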; note: potency is the fitted concentration of half-maximal effect); settings: U2OS GR-GFP nuclear translocation, laser cytometry, 2 h
[6] = biological target: Glucocorticoid receptor (Homo sapiens) (UniProt P04150); experiment: GR-EFC Redistribution (AID 451; calls by dose curve; note: potency is the fitted concentration of half-maximal effect); settings: CHO-K1 GR-EFC translocation, beta-gal luminescence, 2 h
In short: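 Translocation of GR-ED fusion to nuclear EA restores b-gal, read by luminescence after 1 h room-temperature detection. Engineered CHO-K1 biosensor cells, 1,000/well, exposed 2 h at 37 C to titrations up to 46 uM final.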

[7] = biological target: Mitogen-activated protein kinase 10 (Mus musculus) (UniProt Q61831); experiment: JNK3 AlphaScreen Assay (AID 530; active = well fitted curve in either direction with a large enough effect, not every such curve was filed as active;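 note: kinase came from lysate of stimulated human HepG2 cells; signal reports phosphorylation of biotinylated GST-cJun 1-79 at Ser73 with 10 µM ATP; % is set by controls: 0 for no effect and ±100 for the full control effect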)
In short: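 Room-temperature AlphaScreen kinase assay; pre-activated HepG2 lysate as JNK3 source, biotin-GST-cJun(1-79) substrate, 10 uM ATP, compound 15 min preincubation.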

[8] = biological target: 3',5'-cyclic-AMP phosphodiesterase 4B (Homo sapiens) (UniProt Q07343); experiment: qHTS Assay for Inhibitors of PDE-IV (AID 607; active = well fitted activation curve with a large enough effect in the main read-out, with a control signal flat, not every such curve was filed as active; note: % of control where 0% means no effect)
In short: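 The readout is membrane depolarisation from a cAMP-sensing CNG channel, detected with a potential dye at ex 535/em 590. Cells were HEK293-derived (endogenous PDE-IV) at 1000 cells/well, titrated up to 22.9 uM final.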

[9] = biological target: ATP-dependent 6-phosphofructokinase (Trypanosoma brucei brucei) (UniProt O15648); experiment: qHTS Assay to Find Inhibitors of T. brucei phosphofructokinase: hit validation (AID 492961)
In short: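 In this biochemical qHTS validation, titrated compounds were tested against 1.25 nM PFK with 0.1 mM ATP and 0.5 mM F6P. Percent activity came from controls lacking or containing enzyme.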

[10] = biological target: Ubiquitin carboxyl-terminal hydrolase 1 (Homo sapiens) (UniProt O94782); experiment: Inhibitors of USP1/UAF1: Pilot qHTS (AID 504865);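 note: rhodamine fluorescence freed from ubiquitin-rhodamine substrate followed over time; top concentration of the series differs between compounds; % is set by controls: 0 for no effect and ±100 for the full control effect; nearly all actives have a fitted effect of over 35% in size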
In short: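 Deubiquitinase activity followed as kinetic rhodamine fluorescence release from 150 nM Ub-Rho. 1 nM USP1/UAF1 with compound, after 15 min room-temperature preincubation, in HEPES pH 7.8 buffer containing TCEP, EDTA, BSA and Tween-20.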

[11] = biological target: Luciferin 4-monooxygenase (Photinus pyralis) (UniProt P08659); experiment: Biochemical firefly luciferase enzyme assay for NPC (AID 624030);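 note: purified P. pyralis luciferase at 10 nM with luciferin and ATP substrate; 0% = DMSO and -100% = full luciferase inhibition by PTC124 control; nearly all actives have a fitted effect of over 70% in size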
In short: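 Direct inhibition of firefly luciferase enzyme (10 nM final, 50 mM Tris Acetate) assessed by luminescence within 5 minutes. Percent activity scaled between DMSO and PTC124 positive control, with concentration-effect curves classified by fit quality and response.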

[12] = S16 Schwann cell viability assay (CellTiter-Glo assay) (AID 624031);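 note: native untransfected S16 rat Schwann cells; cellular ATP luminescence as a viability measure; plate controls were DMSO-treated cells for no effect and cell-free wells for full effect; nearly all actives have a fitted effect of over 70% in size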
In short: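 Parental S16 cells, 24 h compound, 37 °C. ATP-luminescence viability; DMSO = 0% activity, empty wells as reference; curves classified by fit quality and efficacy.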

[13] = S16 Schwann cell PMP22 intronic element firefly luciferase assay (AID 624032);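 note: plate controls were DMSO for no effect and PTC124 positive control mean for full effect; nearly all actives have a fitted effect of over 30% in size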
In short: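 Luciferase reporter of PMP22 intronic-element expression in stably transfected S16 rat Schwann cells, read by ONE-Glo luminescence after 24 h compound exposure at 37 C. Activity scaled between DMSO (0%) and positive-control PTC124; concentration-effect curves quality-classified.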

[14] = qHTS profiling for inhibitors of Plasmodium falciparum proliferation (AID 504749);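 note: 0% = DMSO vehicle and full inhibition = artemisinin control; nearly all actives have a fitted effect of over 60% in size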; settings: P. falciparum in erythrocytes, SYBR Green DNA, 72 h, at 12.8 µM (top of the series)
In short: (§1)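 Three-day growth assay of blood-stage parasites in erythrocytes (0.3% parasitemia, 2.5% hematocrit) at 37 C, 5% CO2, quantified by SYBR Green DNA staining after overnight detergent lysis.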

3D7 = experiment: as above; settings: P. falciparum in erythrocytes, SYBR Green DNA, 72 h; series mostly up to 12.8 µM
In short: as §1

7G8 = experiment: as above; settings: P. falciparum in erythrocytes, SYBR Green DNA, 72 h; series mostly up to 12.8 µM
In short: as §1

AA1029 = experiment: as above; settings: P. falciparum in erythrocytes, SYBR Green DNA, 72 h; series mostly up to 12.8 µM
In short: as §1

AS120 = experiment: as above; settings: P. falciparum in erythrocytes, SYBR Green DNA, 72 h; series mostly up to 12.8 µM
In short: as §1

ATS189 = experiment: as above; settings: P. falciparum in erythrocytes, SYBR Green DNA, 72 h; series mostly up to 12.8 µM
In short: as §1

ATS95 = experiment: as above; settings: P. falciparum in erythrocytes, SYBR Green DNA, 72 h; series mostly up to 12.8 µM
In short: as §1

C2A = experiment: as above; settings: P. falciparum in erythrocytes, SYBR Green DNA, 72 h; series mostly up to 12.8 µM
In short: as §1

CP185 = experiment: as above; settings: P. falciparum in erythrocytes, SYBR Green DNA, 72 h; series mostly up to 12.8 µM
In short: as §1

CP191 = experiment: as above; settings: P. falciparum in erythrocytes, SYBR Green DNA, 72 h; series mostly up to 12.8 µM
In short: as §1

CP192 = experiment: as above; settings: P. falciparum in erythrocytes, SYBR Green DNA, 72 h; series mostly up to 12.8 µM
In short: as §1

CP194 = experiment: as above; settings: P. falciparum in erythrocytes, SYBR Green DNA, 72 h; series mostly up to 12.8 µM
In short: as §1

CP201 = experiment: as above; settings: P. falciparum in erythrocytes, SYBR Green DNA, 72 h; series mostly up to 12.8 µM
In short: as §1

CP203 = experiment: as above; settings: P. falciparum in erythrocytes, SYBR Green DNA, 72 h; series mostly up to 12.8 µM
In short: as §1

CP211 = experiment: as above; settings: P. falciparum in erythrocytes, SYBR Green DNA, 72 h; series mostly up to 12.8 µM
In short: as §1

CP215 = experiment: as above; settings: P. falciparum in erythrocytes, SYBR Green DNA, 72 h; series mostly up to 12.8 µM
In short: as §1

CP217 = experiment: as above; settings: P. falciparum in erythrocytes, SYBR Green DNA, 72 h; series mostly up to 12.8 µM
In short: as §1

CP237 = experiment: as above; settings: P. falciparum in erythrocytes, SYBR Green DNA, 72 h; series mostly up to 12.8 µM
In short: as §1

CP238 = experiment: as above; settings: P. falciparum in erythrocytes, SYBR Green DNA, 72 h; series mostly up to 12.8 µM
In short: as §1

CP247 = experiment: as above; settings: P. falciparum in erythrocytes, SYBR Green DNA, 72 h; series mostly up to 12.8 µM
In short: as §1

CP250 = experiment: as above; settings: P. falciparum in erythrocytes, SYBR Green DNA, 72 h; series mostly up to 12.8 µM
In short: as §1

CP252 = experiment: as above; settings: P. falciparum in erythrocytes, SYBR Green DNA, 72 h; series mostly up to 12.8 µM
In short: as §1

Sequence of Glucocorticoid receptor (Homo sapiens) (P04150 whole entry, looked up, the tested form may be a part): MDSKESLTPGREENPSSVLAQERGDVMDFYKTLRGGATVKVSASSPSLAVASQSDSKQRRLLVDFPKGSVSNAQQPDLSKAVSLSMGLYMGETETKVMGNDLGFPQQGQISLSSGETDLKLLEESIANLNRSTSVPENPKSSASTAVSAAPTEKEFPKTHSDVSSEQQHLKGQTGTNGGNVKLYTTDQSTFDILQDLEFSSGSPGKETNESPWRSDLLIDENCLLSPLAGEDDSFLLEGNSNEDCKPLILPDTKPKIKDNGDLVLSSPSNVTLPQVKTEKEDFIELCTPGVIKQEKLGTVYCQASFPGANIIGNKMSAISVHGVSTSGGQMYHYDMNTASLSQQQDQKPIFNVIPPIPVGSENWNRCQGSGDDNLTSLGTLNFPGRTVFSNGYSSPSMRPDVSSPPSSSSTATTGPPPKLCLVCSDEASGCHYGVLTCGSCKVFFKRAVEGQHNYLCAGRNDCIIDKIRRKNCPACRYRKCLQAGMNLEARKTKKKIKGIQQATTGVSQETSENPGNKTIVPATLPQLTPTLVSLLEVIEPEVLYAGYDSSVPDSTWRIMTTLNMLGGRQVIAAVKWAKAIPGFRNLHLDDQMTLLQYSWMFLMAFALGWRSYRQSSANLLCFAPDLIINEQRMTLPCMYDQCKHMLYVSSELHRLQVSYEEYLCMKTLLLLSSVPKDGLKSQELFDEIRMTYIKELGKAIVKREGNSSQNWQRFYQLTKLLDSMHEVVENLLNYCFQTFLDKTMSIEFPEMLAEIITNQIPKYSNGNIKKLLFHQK
Sequence of ATP-dependent 6-phosphofructokinase (Trypanosoma brucei brucei) (O15648 whole entry, looked up): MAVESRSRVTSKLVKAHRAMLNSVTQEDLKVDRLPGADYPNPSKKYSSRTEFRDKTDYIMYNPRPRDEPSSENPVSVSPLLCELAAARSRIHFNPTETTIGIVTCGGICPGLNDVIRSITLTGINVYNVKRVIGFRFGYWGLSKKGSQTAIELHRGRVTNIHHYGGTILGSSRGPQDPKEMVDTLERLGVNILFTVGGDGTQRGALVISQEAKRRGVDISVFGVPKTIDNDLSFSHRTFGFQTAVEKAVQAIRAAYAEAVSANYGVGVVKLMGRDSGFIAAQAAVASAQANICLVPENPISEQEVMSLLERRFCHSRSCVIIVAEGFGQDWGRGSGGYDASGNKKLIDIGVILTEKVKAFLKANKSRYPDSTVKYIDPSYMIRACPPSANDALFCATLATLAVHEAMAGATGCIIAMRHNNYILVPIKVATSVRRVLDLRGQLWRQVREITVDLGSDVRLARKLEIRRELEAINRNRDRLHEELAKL
Sequence of Cytochrome P450 1A2 (Homo sapiens) (P05177 whole entry, looked up): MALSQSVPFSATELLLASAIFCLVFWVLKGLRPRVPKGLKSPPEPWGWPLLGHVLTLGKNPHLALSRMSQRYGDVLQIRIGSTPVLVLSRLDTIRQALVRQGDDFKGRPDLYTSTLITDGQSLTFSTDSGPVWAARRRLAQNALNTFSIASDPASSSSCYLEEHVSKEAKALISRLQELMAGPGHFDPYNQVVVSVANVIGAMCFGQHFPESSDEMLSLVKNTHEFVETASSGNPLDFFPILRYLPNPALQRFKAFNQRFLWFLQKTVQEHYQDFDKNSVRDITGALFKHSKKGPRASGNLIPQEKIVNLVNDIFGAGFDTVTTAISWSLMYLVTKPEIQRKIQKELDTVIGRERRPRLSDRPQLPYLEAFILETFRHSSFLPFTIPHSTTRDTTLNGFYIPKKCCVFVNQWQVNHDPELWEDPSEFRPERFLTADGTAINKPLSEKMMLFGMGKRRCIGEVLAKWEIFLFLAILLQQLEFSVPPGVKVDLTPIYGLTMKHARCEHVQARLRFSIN
Sequence of Luciferin 4-monooxygenase (Photinus pyralis) (P08659 whole entry, looked up): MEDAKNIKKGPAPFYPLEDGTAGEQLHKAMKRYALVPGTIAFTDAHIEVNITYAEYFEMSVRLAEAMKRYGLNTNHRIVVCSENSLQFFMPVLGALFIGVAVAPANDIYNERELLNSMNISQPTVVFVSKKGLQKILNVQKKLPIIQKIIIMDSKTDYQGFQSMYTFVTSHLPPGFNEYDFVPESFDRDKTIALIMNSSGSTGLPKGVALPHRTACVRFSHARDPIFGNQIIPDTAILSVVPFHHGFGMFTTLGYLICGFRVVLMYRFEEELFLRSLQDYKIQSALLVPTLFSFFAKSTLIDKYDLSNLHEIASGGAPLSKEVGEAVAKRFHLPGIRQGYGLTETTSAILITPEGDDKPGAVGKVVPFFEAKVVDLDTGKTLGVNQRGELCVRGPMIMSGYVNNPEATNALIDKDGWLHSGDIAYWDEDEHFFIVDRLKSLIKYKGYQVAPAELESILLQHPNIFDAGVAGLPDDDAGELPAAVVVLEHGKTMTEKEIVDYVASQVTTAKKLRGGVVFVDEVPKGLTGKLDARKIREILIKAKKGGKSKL
Sequence of 3',5'-cyclic-AMP phosphodiesterase 4B (Homo sapiens) (Q07343 whole entry, looked up): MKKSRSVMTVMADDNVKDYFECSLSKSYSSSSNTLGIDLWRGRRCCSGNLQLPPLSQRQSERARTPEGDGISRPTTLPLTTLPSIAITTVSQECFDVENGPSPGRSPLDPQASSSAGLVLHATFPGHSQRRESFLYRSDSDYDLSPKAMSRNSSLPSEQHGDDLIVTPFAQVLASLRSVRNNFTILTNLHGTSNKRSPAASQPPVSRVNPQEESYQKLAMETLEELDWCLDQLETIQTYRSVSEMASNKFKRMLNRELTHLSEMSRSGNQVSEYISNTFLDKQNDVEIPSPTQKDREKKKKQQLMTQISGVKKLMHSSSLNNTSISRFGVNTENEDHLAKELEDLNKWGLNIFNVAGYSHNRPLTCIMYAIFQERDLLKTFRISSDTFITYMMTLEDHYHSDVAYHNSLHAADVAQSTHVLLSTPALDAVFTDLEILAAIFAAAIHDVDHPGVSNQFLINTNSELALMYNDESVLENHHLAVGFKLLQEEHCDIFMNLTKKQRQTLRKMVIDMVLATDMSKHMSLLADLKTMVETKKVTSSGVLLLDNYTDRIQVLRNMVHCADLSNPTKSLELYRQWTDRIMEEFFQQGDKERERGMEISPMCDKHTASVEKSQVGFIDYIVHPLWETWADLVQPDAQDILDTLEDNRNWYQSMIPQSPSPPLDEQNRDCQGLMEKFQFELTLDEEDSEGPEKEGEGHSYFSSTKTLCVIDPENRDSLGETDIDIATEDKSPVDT
Sequence of Ubiquitin carboxyl-terminal hydrolase 1 (Homo sapiens) (O94782 whole entry, looked up): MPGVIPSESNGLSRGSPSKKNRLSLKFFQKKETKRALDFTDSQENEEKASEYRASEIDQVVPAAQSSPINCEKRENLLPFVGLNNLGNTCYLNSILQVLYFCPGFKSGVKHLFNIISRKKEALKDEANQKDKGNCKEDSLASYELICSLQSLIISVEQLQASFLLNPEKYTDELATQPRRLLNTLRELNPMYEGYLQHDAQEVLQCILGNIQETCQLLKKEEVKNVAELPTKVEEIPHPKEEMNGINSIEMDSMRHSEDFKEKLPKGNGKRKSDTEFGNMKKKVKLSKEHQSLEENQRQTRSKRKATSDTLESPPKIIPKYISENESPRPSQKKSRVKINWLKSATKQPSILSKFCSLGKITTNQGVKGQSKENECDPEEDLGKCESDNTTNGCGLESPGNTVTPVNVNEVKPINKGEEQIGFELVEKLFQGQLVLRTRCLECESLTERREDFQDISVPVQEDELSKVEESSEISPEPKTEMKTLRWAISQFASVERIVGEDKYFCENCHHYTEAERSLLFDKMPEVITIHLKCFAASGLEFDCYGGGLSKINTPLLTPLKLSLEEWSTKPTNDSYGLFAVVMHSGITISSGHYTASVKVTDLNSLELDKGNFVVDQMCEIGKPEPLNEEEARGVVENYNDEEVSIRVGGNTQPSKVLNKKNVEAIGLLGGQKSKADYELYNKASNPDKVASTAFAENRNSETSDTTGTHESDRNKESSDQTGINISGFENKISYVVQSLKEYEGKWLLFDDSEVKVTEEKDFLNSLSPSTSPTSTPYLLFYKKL

C[C@H](Oc1ccccc1)C(=O)N[C@@H]1C(=O)N2[C@@H]1SC(C)(C)[C@@H]2C(=O)O
inactive: outcome [1] | Potency [2] | activity change, negative = inhibition [3] -0.496% | outcome [4] | Potency [5] > 20.6 µM | Potency [6] > 20.6 µM | Potency [7] | outcome [8] | outcome [9] | Potency [10] | Potency [11] | outcome [12] | Potency [13] | activity, negative = inhibition ([14]; parasite line A) 9.22% | activity, negative = inhibition ([14]; parasite line B) 2.55% | Potency (3D7) | Potency (7G8) | Potency (AA1029) | Potency (AS120) | Potency (ATS189) | Potency (ATS95) | Potency (C2A) | Potency (CP185) | Potency (CP191) | Potency (CP192) | Potency (CP194) | Potency (CP201) | Potency (CP203) | Potency (CP211) | Potency (CP215) | Potency (CP217) | Potency (CP237) | Potency (CP238) | Potency (CP247) | Potency (CP250) | Potency (CP252)

— PubChem BioAssay (NCATS)
